The full list was thinned out, with hits kept by preference.
Pf apPOL inh = Pf-apPOL DNA polymerase inhibition | Recombinant Pf-apPOL, molecular beacon fluorescence, 1.5 h | inhibition, % at 10 µM | 0.25% of 210,000 active | AID 1794808
mHTT CaM bind = mHTT-calmodulin interaction abrogation | AlphaScreen His-mHTT/GST-CaM binding, luminescence | 3.6% of 190,000 active | inhibition, % at 15 µM;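 note: 0% = both proteins with DMSO and 100% = one protein alone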
Starred values were filed as active, the others as inactive; . = no result shown; + = active, no number; ! = not active in a repeat. Cut-off read from the data, not from the text of the source: active = inhibition above about 50%; inactive = the rest.

SMILES | Pf apPOL inh | mHTT CaM bind
O=S(=O)(O)c1cc(-c2nnc(-c3ccccn3)nc2-c2ccc(S(=O)(=O)O)o2)co1 | . | 100*
COc1ccc(O)c(C(=O)C=Cc2ccc3c(c2)OCCO3)c1 | 6 | 61*
Cc1ccc(-c2nc3sccn3c2NC(=O)c2ccc(Cl)cc2)cc1 | -4 | 58*
O=C1NN(c2cccc(Br)c2)C(=O)/C1=C/c1ccc(-c2ccc(C(=O)O)cc2)o1 | 5 | 31
CC1CN(S(=O)(=O)c2ccc(C(=O)Nc3nnc(-c4ccno4)o3)cc2)CC(C)O1 (centres undefined) | 19 | 42
Cc1cccc(-c2csc3c(=O)n(Cc4ccncc4)cnc23)c1 | -5 | 17
CCN1CCC2(CC1)N=C(c1ccc3c(c1)OCO3)CC(c1cc(Cl)ccc1O)N2 (centres undefined) | 0 | 17
O=S(=O)(c1ccc(F)cc1)N1CCC2(CC1)NCCN=C2NC1CCCCCC1 | -2 | -8
N#CCSC1=Nc2ccccc2C2=NC(c3ccccc3)C(=O)N12 (centres undefined) | -1 | 9
O=C(COc1ccc(F)cc1)N1CCN(c2nc(CN3CCOCC3)cs2)CC1 | -5 | 6
COc1ccc(C)c2c1NC(c1ccc(Br)cc1)C1CC=CC21 (centres undefined) | -7 | 72*
N#CC1=C(N)Oc2cc(O)ccc2C1c1ccc(Cl)c(Cl)c1 (centres undefined) | -6 | 100*
COCc1cccc(NC(=O)c2cccc(Br)c2)c1 | 54* | -11
CCC(C)SCc1cc(C(=O)O)oc1C (centres undefined) | . | -2
CC(=O)NC(/C=C/c1ccccc1)c1cc([N+](=O)[O-])c2cccnc2c1O (centres undefined) | 8 | 100*
CCCC(=O)N1CCC(N2CCN(CC)C2=O)CC1 | -6 | -12
CC1=C(C(=O)Nc2cccnc2)C(c2ccccc2F)n2nnnc2N1 (centres undefined) | -2 | -2
N#CCC[C@@H]1CC[C@]2(CCCN(C(=O)c3ccco3)C2)O1 | -6 | 99*
O=C(Cc1cccc(F)c1)N1CCCC1c1nc(-c2ccc(F)cc2F)no1 (centres undefined) | -2 | -8
CCCC(=O)N1CCc2cn(CC(C)C)c3cccc(c23)C1 | -4 | 53*
Cc1nc2c(oc3nc(-c4ccco4)c4c(c32)CC(C)(C)OC4)c(-c2ccccc2)c1C(=O)O | -2 | 49
CC1CCN(Cc2cc(Cn3ccnc3)c3cccnc3c2O)CC1 | 5 | 100*
COc1cc(C(=O)N2CCC(n3c(-c4ccoc4)nc4cccnc43)C2)ccc1C (centres undefined) | -2 | 47
CCOc1ccc2nc(N=Cc3ccccc3O)sc2c1 | -18 | .
Cc1ccc2ccc(C(Nc3ccccn3)c3ccc(F)cc3)c(O)c2n1 (centres undefined) | -10 | 70*
SMILES | Pf apPOL inh | mHTT CaM bind
Cc1nc2ccccc2c(=O)n1Cc1ccco1 | -2 | 0
CCCOc1ccc(CNC(=O)C2CCc3nc(N4CCOCC4)ncc3C2)cc1 (centres undefined) | -7 | 5
CCOc1ccc(NC(NC(=O)/C=C/c2ccccc2)C(Cl)(Cl)Cl)cc1 (centres undefined) | 1 | 36
O=C(COc1ccc(Br)cc1)Nc1ccc(S(=O)(=O)Nc2ccc(F)cc2)cc1 | -6 | 5
COC(=O)c1ccc(OCC2c3cc(OC)c(OC)cc3CCN2C(=O)C2CC2)cc1 (centres undefined) | -7 | 30
COc1cccc(-n2nc(C(=O)Nc3cc(Cl)c(OC)cc3OC)c3ccccc3c2=O)c1 | -2 | -5
CCC[C@H]1[C@@H](OC(=O)NCc2ccc(C(F)(F)F)cc2)CC[C@@]23CCCN2C(=O)CCC[C@@H]13 | -19 | 78*
Cc1nnc(NC(=O)c2cccc(C(=O)Nc3nnc(C)s3)n2)s1 | 1 | 2
COc1ccc(-c2csc(Nc3cc(C)ccn3)n2)cc1 | -2 | -5
CN(C)c1cccc(C(=O)Nc2ccc3c(N4CCCC4)ncnc3c2)c1 | 3 | 58*
Cc1ccc(N=Cc2cc(Cl)cc([N+](=O)[O-])c2O)cc1 | 11 | 6
CCc1ccc(NC(=O)N2CC3CCCN3c3ccccc32)cc1 (centres undefined) | 0 | 91*
Cc1ccc(C2=CC(c3ccccc3C)n3nnnc3N2)cc1 (centres undefined) | 4 | 1
OCCNCCOc1c(Cl)cc(Cl)cc1Cl | -4 | 3
Cc1cc2c(cc1C)NC(CC(=O)Nc1ccccc1C)C(=O)N2 (centres undefined) | -2 | 5
COCCn1cc2c3c(cccc31)CN(C(=O)COc1cccc(C)c1)CC2 | -4 | 35
CCc1cc2c(=O)c(-c3nc4ccccc4n3C)c(C(F)(F)F)oc2cc1O | -1 | 97*
COc1ccc(-c2ccc(/C=C/c3cc(C(F)(F)F)[nH]c(=O)n3)o2)c([N+](=O)[O-])c1 | -3 | 24
O=C(O)CCCCCNS(=O)(=O)c1ccc(Br)c(C(=O)O)c1 | 3 | 3
CC(=O)Nc1ccc(-c2noc(C3CCCN(C(=O)c4sccc4C)C3)n2)cc1 (centres undefined) | -2 | 15
COc1cccc(C(=O)Nc2cc(-c3ccccn3)no2)c1 | 2 | -3
O=C(NCc1cccnc1)/C(=N\O)c1ccccn1 | 11 | +
